# Pol eta inh-1 – DNA polymerase eta (human) inhibition. Potency, µM (titrated, usually from 114 µM), for the others: top-dose activity change, negative = inhibition, actives largely listed as inhibitors. Q9Y253. recombinant Pol eta, fluorescent DNA replication assay. 390,000 compounds, 1.2% hits. AID 588591; note: potency is the fitted concentration of half-maximal effect; % is set by controls: 0 for no effect and ±100 for the full control effect
#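 Fluorescent replication assay: 50 nM final substrate added after a 15 min room-temperature compound preincubation with 10 nM enzyme. Signal taken at 0 min and again at 10 min.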
# GLS inh – glutaminase GLS (human) inhibition | O94925 | GLS enzymatic activity, qHTS titration | Potency, µM (series often up to 45.5 µM), for the others: at the highest dose activity change, negative = inhibition, most hits filed as inhibitors | 410,000 compounds, 0.21% hits | AID 624170; note: potency is the fitted concentration of half-maximal effect; % is set by controls: 0 for no effect and ±100 for the full control effect
#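 hKGA; 45 mM KH2PO4 pH 8.2 + 0.02% Tween-20; cpd via pin tool; 1 mM Gln soln; GluOx/HRP/Amplex Red; RT 30 min; fluor. t0 & final.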
# Pol beta inh – inhibitors of human DNA polymerase beta; P06746; Pol beta primer extension/strand displacement, fluorescence kinetic; Potency, µM (doses to about 114 µM), for the others: at the top dose activity change, negative = inhibition, most hits filed as inhibitors; 340,000 compounds, 1.3% hits; AID 485314; note: potency is the fitted concentration of half-maximal effect; % is set by controls: 0 for no effect and ±100 for the full control effect
#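 Kinetic readout of DNA synthesis with strand displacement by Pol beta. Compound and 10 nM enzyme sit 15 min at room temperature; 50 nM substrate starts the reaction, read immediately and at 10 min.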
# POLI inh – blocks human DNA polymerase iota activity | Q9UNA4 | Pol iota fluorescent replication assay, 10 min | Potency, µM (top dose mostly 115 µM), without a hit: at the top dose activity, negative = inhibition, usual class: inhibitors | 390,000 compounds, 1% hits; note: potency is the fitted concentration of half-maximal effect
#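 Pol iota at 10 nM preincubated 15 min with compounds at room temperature; reaction started with fluorescent substrate, 50 nM final. Fluorescence read kinetically at 0 and 10 min; buffer-only wells as negative control.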
# APE1 inh – APE1 (human) endonuclease inhibition | P27695 | recombinant APE1, TAMRA/BHQ-2 abasic DNA cleavage fluorescence | Potency, µM (highest dose often 65.8 µM), inactives show at the top dose activity change, negative = inhibition, actives largely listed as inhibitors | 350,000 compounds, 0.35% hits | AID 2517;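 note: potency is the fitted concentration of half-maximal effect; plate controls were vehicle for no effect and reference inhibitor for full effect; nearly all actives have a fitted effect of over 55% in size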
#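 Substrate: short duplex with […] THF abasic site, 5'-TAMRA and 3'-BHQ-2, 50 nM final. APE1 at 0.75 nM, preincubated 15 min RT with compound. Fluorescence increase from first to third read measured activity.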
# Pol kappa inh-1 – blocks human DNA polymerase kappa activity; Q9UBT6; 400,000 compounds, 0.53% hits; Potency, µM (series often up to 107 µM), for inactives: at the top dose activity, negative = inhibition, actives largely listed as inhibitors; purified Pol kappa, fluorescent DNA synthesis assay, 10 min; note: potency is the fitted concentration of half-maximal effect; % is set by controls: 0 for no effect and ±100 for the full control effect
#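 Readout: fluorescence, taken kinetically at 0 and 10 min. Conditions: 10 nM Pol kappa, 15 min RT compound preincubation, 50 nM substrate final. Controls: enzyme-free buffer wells.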
# GALK inh confirm – confirmation of human galactokinase (GALK) inhibitors; shares compounds with Pol eta inh-1; purified GALK, Kinase-Glo ATP depletion luminescence; Potency, µM (titrated, usually from 115 µM), without a hit: top-dose activity, negative = inhibition, hits mostly inhibitors; 150 compounds, 70% hits; AID 2015
# Redox cycling – redox cycling activity in phenol red-HRP assay; shares compounds with Pol eta inh-1; Phenol red-HRP H2O2 redox cycling, absorbance 600 nm; Potency, µM (series often up to 115 µM), for inactives: top-dose activity change, negative = H2O2 signal, most hits filed as inhibitors; 150 compounds, 40% hits; AID 2035
# HEK293 viability – reduces HEK-293 cell viability in GALK counter-screen; HEK-293 viability, ATP luminescence (CellTiter-Glo), 24/48 h; Potency, µM (series often up to 46.1 µM), for the others: at the top dose activity change, negative = cytotoxicity, actives largely listed as inhibitors; 170 compounds, 10% hits; shares compounds with Pol eta inh-1; note: potency is the fitted concentration of half-maximal effect; % is set by controls: 0 for no effect and ±100 for the full control effect
# Pol kappa inh-2 – confirmation of human DNA polymerase kappa inhibitors; shares compounds with Pol eta inh-1; purified Pol-kappa, fluorescent strand-displacement substrate; Potency, µM, usual class: inhibitors; 920 compounds, 76% hits; AID 720501; note: potency is the fitted concentration of half-maximal effect
# Pol eta inh-2 – confirmation of human DNA polymerase eta inhibitors; 2,600 compounds, 64% hits; Potency, µM, actives largely listed as inhibitors; shares compounds with Pol eta inh-1; Pol eta primer extension, TAMRA/BHQ fluorescence, 10 min; note: potency is the fitted concentration of half-maximal effect
# An asterisk follows results filed as active; ? = inconclusive; . = not tested or not shown; ! = not active in a repeat; [ ] = remark or other dose. Compounds with a hit are over-represented: about 2.4% of the library has one in this group of screens. Calls come from the whole dose curve; as a rule, active = well fitted curve in the direction sought with a large enough effect; inconclusive = small, poorly fitted or top-dose-only effect, or another doubt; inactive = no such curve, though single readings can be large; an effect the other way counts as inactive or inconclusive.
SMILES,Pol eta inh-1,GLS inh,Pol beta inh,POLI inh,APE1 inh,Pol kappa inh-1,Pol eta inh-2,others
Cc1ccc(-c2ccc(/C=C3\C(=O)ON=C3c3ccccc3)o2)c([N+](=O)[O-])c1,28µM*,56%,29%,32µM*,1%,-36%,85*,Pol kappa inh-2=?
CCN1C(=O)/C(=C/c2cn(-c3ccccc3)nc2-c2cccnc2)SC1=S,-19%,-26%,.,-2%,.,3%,.,
O=Cc1cn(CCC(=O)O)nc1-c1cc2ccccc2o1,20µM*,23%,18µM*,?,8%,?,?,Pol kappa inh-2=21*
COc1ccc(S(=O)(=O)NC(=O)C2(C)CCN2C(=O)CC2CCCCC2)cc1OC (stereo unspecified),.,3%,.,.,.,.,.,
Cc1cc(=O)oc2c(CN3CCC(C)CC3)c(O)c(Cl)cc12,13µM*,-13%,16µM*,?,?,?,?,
O=C1OC(/C=C/c2ccccc2)=NC/1=C/C=C/c1ccccc1,-8%,12%,15%,-5%,1%,-10%,.,
COC/C=C/C1=CC2=CC(=O)C(C)(OC(=O)c3cccs3)C(=O)C2=CO1 (stereo unspecified),.,.,.,.,25%,.,.,
CCOC(=O)c1c(N)n(-c2ccc(CC)cc2)c2nc3ccccc3nc12,-18%,-2%,2%,93%,.,-1%,.,
O=C(CNC(=O)c1ccc(Br)cc1)N=Nc1c(O)[nH]c2ccc([N+](=O)[O-])cc12,-17%,-2%,?,?,40%,-13%,.,
Cc1onc(-c2ccccc2Cl)c1C(=O)NC1C(=O)N2C1SC(C)(C)C2C(=O)O (stereo unspecified),.,.,.,.,2%,-4%[60.1 µM],.,
COc1cc(OC)cc(C(=O)N2CCC(C(=O)NCCc3ccccc3)CC2)c1,-9%,-2%,5%,20%,10%,-10%,.,
O=C(Nc1nnc(C2CC2)s1)C1CC(=O)N(c2ccc3c(c2)OCCO3)C1 (stereo unspecified),20µM*,-17%,?,45µM*,?,?,?,
O=C(Nc1ccc(Cl)c([N+](=O)[O-])c1)c1ccc2c(c1)OCCO2,-21%,-20%,15%,129%,?,-4%,.,
Cn1c2ccccc2c(=O)c2cc(C#Cc3cccc(N)c3)ccc21,-13%,3%,.,-11%,-4%,-18%,.,
Cc1c(Cl)cnc(NC(=O)COC(=O)[C@@H](NC(=O)c2ccco2)C(C)C)c1Cl,50µM*,-20%,.,?,12%,-17%,?,Pol kappa inh-2=?
N#CC1=C(SCC(=O)Nc2ccc(C(=O)O)cc2)NC(=O)CC1c1ccco1 (stereo unspecified),20µM*,-15%,?,25µM*,-14%,?,60*,
O=C(O)CCC(=O)Nc1ccc2c(c1)Cc1cc(NC(=O)CCC(=O)O)ccc1-2,25µM*,2%,45µM*,-10%,-35%,1%,?,
O=C(N/N=C/C=C\c1ccco1)c1ccccn1,?,141%,?,?,?,50µM*,?,
COC(=O)[C@]1(Cc2ccccc2)N[C@H](CN(C)S(=O)(=O)c2ccc(-c3ccccc3)cc2)[C@@H]2C(=O)N(Cc3ccccc3)C(=O)[C@@H]21,-10%,-1%,.,22%,-6%,12%,.,
Nc1ccc(/C=C/c2ccc3cccnc3c2)cc1,.,.,.,-19%,.,-1%,.,
O=C(Cc1ccc(S(=O)(=O)N2CCOCC2)s1)Nc1ccc(S(=O)(=O)N2CCCCC2)cc1,-11%,-7%,.,-8%,35%,-13%,.,
CC(C)Oc1ccc(CCC(=O)N/N=C/c2ccc3c(c2)OCO3)cc1,-16%,-8%,0%,25%,53%,4%,.,
O=C(O)C1C2C=CC3(O2)C1C(=O)N1c2ccccc2C2OCCC2C13 (stereo unspecified),35µM*,-12%,40µM*,?,?,-33%,?,
Cc1cc(C)n2nc(C(=O)N/N=C/c3ccccc3Cl)nc2n1,0%,22%,22%,43%,13%,-2%,.,
COc1ccc(-c2c(C(F)(F)F)[nH]n3c(=O)cc(-c4ccccc4)nc23)cc1,89µM*,1%,12%,-12%,-5%,-4%,?,
O=C1/C(=C\c2ccco2)SC(=S)N1C1CCS(=O)(=O)C1 (stereo unspecified),?,0%,40µM*,20µM*,20µM*,?,?,
COc1cc(Cl)c(C)cc1NC(=O)c1ccc2c(SCC(=O)O)c3c(nc2c1)CCCC3,50µM*!,151%,20µM*!,121%,10%,-12%,?,Pol kappa inh-2=75*
O=C(CCCN1C(=O)/C(=C/c2ccccc2)SC1=S)Nc1ccccc1O,3%,-2%,1%,-6%,-2%,-4%,.,
CCOc1ccc2[nH]c(C(=O)N/N=C/c3ccc(OC)cc3)cc2c1,-9%,2%,15%,-8%,-1%,-1%,.,
Cc1ccc(Cl)cc1N1CCN(C(=O)CN(c2ccccc2)S(=O)(=O)N(C)C)CC1,50µM*,-4%,10µM*,25µM*,?,?,.,Pol kappa inh-2=?

# High-throughput results (PubChem BioAssay)
